The record followed here is PubChem BioAssay AID2315 (National Center for Advancing Translational Sciences (NCATS), 2010).

Out of some 290,000 compounds screened, about 27,000 (9.3%) were called active. Rule as the data show it: active = inhibition mostly above about 28% (no sharp cut-off); inactive = mostly below about 43%. This excerpt belongs to a sample that is enriched for actives.

This test is described as follows: A qHTS for Small Molecule Inhibitors of Shiga Toxin. Also: 0% is about no effect. To be noted: Vero cells, Shiga toxin protein synthesis inhibition reporter; at 38.7 µM, active compounds read high.
For `NC(=O)COc1ccc(NC(=O)c2ccccc2-c2ccccc2)cc1`, the inhibition is -16.2% (inactive).
For the molecule `CCOC(=O)c1ccc(NC(=S)Nc2cc(C)cc(C)n2)cc1`, the inhibition was -12.4% (inactive).
As to `COc1cccc(COc2ccc(N(C)S(=O)(=O)c3ccccc3)cc2)c1`, the inhibition was 26% (inactive).
Take `CC1C(=O)C(C)C(c2ccc(O)cc2)NC1c1ccc(O)cc1` (configuration not stated): the inhibition was -9.62% (inactive).
Take `COc1cc(NC(=O)c2cccnc2SC)cc(OC)c1`: the inhibition was 10.8% (inactive).
Consider `CCc1cccc(NC(=O)C2CCCN(S(=O)(=O)c3ccc4[nH]c(=O)ccc4c3)C2)c1` (configuration not stated), for which the inhibition was -5.44% (inactive).
As for `Cc1ccc(C(=O)CSc2ccccc2C(=O)O)cc1`, the inhibition is 39.6% (inactive).
In the case of `CN(CC(=O)O)S(=O)(=O)c1ccc2oc3ccccc3c2c1` it was -10.6% (inactive).
Turning to `CC(=O)Nc1ccc(NC(=O)CSc2ncnc3c2cnn3Cc2ccccc2)cc1`, the inhibition is 3.21% (inactive).
Regarding `COc1ccc(CNC(=O)CN(Cc2ccccc2Cl)C(=O)c2csnn2)cc1`, the inhibition is -3.03% (inactive).
In the case of `COCCNC(=O)COc1ccc(C)c(C)c1` it was 20.4% (inactive); in that of `Cc1cnc(NC(=O)CSc2c(Cl)cccc2Cl)s1`, 24.3% (inactive); in that of `CCCOc1ccc(-c2c(C(=O)N/N=C/c3ccco3)nnn2-c2nonc2N)cc1`, -3.97% (inactive).
Turning to `CC1CCN(Cc2nc(-c3ccc(Cl)cc3)no2)CC1`, the inhibition was 34.4% (inactive).
In the case of `Cc1cc(C(=O)NC2CCN(Cc3ccccc3)CC2)n[nH]1`, the inhibition is -10.2% (inactive).
The result for `COc1cccc(OC)c1C(=O)Nc1c(C(=O)N2CCN(c3ccccn3)CC2)oc2ccccc12` reads 3.52% (inactive).
In the case of `O=C(Cc1c(F)cccc1Cl)Nc1ccc(-n2cnnn2)cc1` it was 12.8% (inactive); in that of `C=CCn1c(CCNC(=O)c2cccs2)n[nH]c1=S`, 2.22% (inactive).
For `O=C(NCCSc1ccccc1)c1ccco1`, the inhibition was 80.2% (active).
Take `CC(C)CC(=O)NC(=S)Nc1cc(C(=O)O)ccc1Cl`: the inhibition was 30.7% (inactive).
For the molecule `O=C(O)c1cc([N+](=O)[O-])c(Nc2cccc3ccccc23)c([N+](=O)[O-])c1`, the inhibition was 1.25% (inactive).
Take `CC1CCN(CCCn2c(SCC(=O)NC3CCCC3)nc3ccccc3c2=O)CC1`: the inhibition is 17.3% (inactive).
With `O=C(Cc1c(F)cccc1Cl)Nc1ncc([N+](=O)[O-])s1`, the inhibition was 75.5% (active).
In the case of `COc1ccc(OC)c(CNC(=O)CCc2nc(-c3cccs3)no2)c1` it was 4.93% (inactive).
Take `O=[N+]([O-])c1cccc(S(=O)(=O)NCc2ccccn2)c1`: the inhibition is -7.29% (inactive).
Take `O=C1CCN(Cc2ccc([N+](=O)[O-])cc2)CCN1[C@H](CO)Cc1ccccc1`: the inhibition was -0.762% (inactive).
With `CC(=O)c1ccc(N2CCN(C(=O)CCNC(=O)Cn3ccc4ccccc4c3=O)CC2)cc1`, the inhibition is 26.7% (inactive).
`COc1ccc(/C(O)=C2/C(=O)C(=O)N(c3nc(C)c(C)s3)C2c2ccco2)cc1` (configuration not stated): the inhibition is 30.6% (inactive).
In the case of `CN(C(=O)COc1ncnc2c1cnn2-c1ccccc1)C1CCCCC1`, the inhibition was 20.6% (inactive).
For the molecule `Cc1cccc(OCC(=O)NC2CC(C)(C)NC(C)(C)C2)c1`, the inhibition was 1.98% (inactive).
For `CCc1c(C)nc2cc(-c3cccs3)[nH]n2c1=O`, the inhibition was 153% (active).
As for `COc1ccc(N(CC(=O)Nc2cccc3ccccc23)S(C)(=O)=O)c(OC)c1`, the inhibition was -3.17% (inactive).
For `C=CCNc1nc(C)nc(OC)n1`, the inhibition was -12.3% (inactive).
Consider `Cc1ccc2c(c1)N(CC(=O)NCC1CCCO1)C(=O)CO2` (configuration not stated), for which the inhibition was 40.5% (inactive).
`COc1ccc(Cl)cc1C(=O)NCc1cn(C)nc1C`: the inhibition is -46.7% (inactive).
Consider `CC(C)CCC(C)NC(=O)c1ccc2nccnc2c1` (configuration not stated), for which the inhibition was 95.5% (active).
Consider `O=C(N/N=C\c1ccc(Br)cc1)c1ccc(Cn2cccn2)o1`, for which the inhibition was 26.8% (inactive).
In the case of `C[C@H]1CCC(=O)N([C@H](CSc2ccccc2)Cc2ccccc2)CC1` it was 6.56% (inactive); in that of `COc1cc(/C=N/NC(=O)c2ccc(N3CCCC3=O)cc2)ccc1O`, 56.5% (active); in that of `CC(=O)c1cc2c(cc1NC(=O)Cn1nc(-c3ccc(F)cc3)ccc1=O)OCO2`, 20.6% (inactive).
The result for `O=c1cc(Cl)c2ccccc2n1-c1ccccc1` reads -8.33% (inactive); that for `COc1ccc(S(=O)(=O)N2CCCC(C(=O)Nc3ccc(NC(=O)c4ccccn4)cc3)C2)cc1` (configuration not stated), 63.5% (active).
With `Clc1ccc(N/N=C/c2cccs2)nn1`, the inhibition is 122% (active).
As to `CCCCCCCCC(=O)NCCOc1ccccc1`, the inhibition is -16.7% (inactive).
Turning to `Nc1ccn(C2CC(O)C(CO)O2)c(=O)n1` (configuration not stated), the inhibition is -2.7% (inactive).
The result for `O=C(O)c1ccc(/C=C2/SC(=S)N(c3cccc(C(F)(F)F)c3)C2=O)cc1` reads -0.926% (inactive); that for `CCCNC(=O)CSc1nc(Cc2ccccc2)nc2ccccc12`, -9.69% (inactive); that for `CC(C)(C)SCCNC(=O)c1cccc([N+](=O)[O-])c1`, -40.1% (active).
Consider `O=C(NCCc1ccc(F)cc1)c1n[nH]c2ccccc12`, for which the inhibition was 69.4% (active).
For `COC(=O)C1(CCSC)NC(c2ccc(OC)cc2OC)C2C(=O)N(c3cccc(C(C)=O)c3)C(=O)C21` (configuration not stated), the inhibition was -5.19% (inactive).
With `CC(C)CNC(=O)c1cc(-c2ccc(Br)cc2)on1`, the inhibition is 52.5% (active).
As for `COc1cccc2cc(-c3cc(=O)oc4cc(C)c(O)cc34)oc12`, the inhibition was 0.992% (inactive).
As for `COc1cccc(/C=C(/CC(=O)Nc2ccc(N3CCOCC3)cc2)c2nc3ccccc3s2)c1`, the inhibition is 90.3% (active).
Turning to `C/C(=N\NC(=O)Cc1ccccc1[N+](=O)[O-])c1cccnc1`, the inhibition was -10.2% (inactive).
Take `CCOc1ccc(/C(O)=C2\C(=O)C(=O)N(c3ccc(OC)cc3)C2c2ccccc2[N+](=O)[O-])cc1` (configuration not stated): the inhibition was 26.8% (active).
Regarding `S=C(Nc1cccnc1)Nc1ccccn1`, the inhibition is -1.64% (inactive).
For `CCN(CC(=O)NCCCN1CCOCC1)S(=O)(=O)c1cc(Cl)ccc1Cl`, the inhibition is 10.6% (inactive).
Consider `CCc1ccccc1NC(=O)c1ccc2snnc2c1`, for which the inhibition was -5.07% (inactive).
Take `Cn1c(SCc2ccc(F)cc2)nnc1-c1ccncc1`: the inhibition is 3.38% (inactive).
In the case of `CC(=O)Nc1ccc(N2C(=O)C3C4C=CC(CC4)C3C2=O)cc1` (configuration not stated) it was 11.7% (inactive).
Turning to `Cc1cccc(NC(=O)CCn2c(=O)oc3ccccc32)c1`, the inhibition was 63.6% (inactive).
As to `CNC(=O)n1ccc(C(=O)N2CCCCC2)n1`, the inhibition is -5.37% (inactive).
Turning to `O=S(=O)(c1ccc(F)cc1)N1CCN=C1SCc1cccc(F)c1`, the inhibition was -6% (inactive).
`CSc1ccccc1N1CCN(CCCCCC(=O)NC2CCCc3ccccc32)CC1` (configuration not stated): the inhibition was -5.33% (inactive).
Turning to `S=C(NCCc1ccccc1)NCC1CCCO1` (configuration not stated), the inhibition is 0% (active).
The result for `Cc1ccc2c(c1)C(c1ccccc1)N(C(=O)c1ccc(F)cc1)CC(=O)N2` (configuration not stated) reads -4.25% (inactive); that for `CCn1c(Cc2ccc(OC)cc2)nnc1SCC(=O)Nc1ccc(N2CCOCC2)cc1`, 1.72% (inactive); that for `COC(=O)c1sc(-c2ccc(C(C)(C)C)cc2)cc1NC(=O)/C=C/C(=O)O`, 108% (active).
In the case of `Cc1ccc(OC(=O)c2cc3ccccc3o2)cc1` it was 27.5% (inactive); in that of `COCCNC(=S)c1ccc(OC)cc1`, 13% (inactive); in that of `COc1ccc(/C=C(\NC(=O)c2ccccc2)C(=O)NCCN2CCOCC2)cc1OC`, 1.37% (inactive).
As to `COc1ccc(OCc2cn3c(C)cc(C)nc3n2)cc1`, the inhibition was 48.1% (active).
Regarding `Cc1cccc(NC(=O)Nc2cccc(Oc3c(F)c(F)c(F)c(F)c3F)c2)c1`, the inhibition is -0.582% (inactive).
In the case of `O=C(Cc1ccccc1)Nc1ccc(NC(=O)c2cccnc2)cc1` it was -11.9% (inactive); in that of `CC(Oc1cc2oc(=O)c3c(c2cc1Cl)CCCC3)C(=O)NCc1ccncc1` (configuration not stated), -3.65% (inactive); in that of `Cc1ccc(OCCCCc2c(C)n[nH]c2C)cc1`, 25.2% (inactive).
As to `Cc1ccccc1/C=C\c1nc(O)c([N+](=O)[O-])c(=O)[nH]1`, the inhibition was -14.2% (inactive).
In the case of `COc1cc(CCC(=O)Nc2ccncc2Cl)cc(OC)c1OC`, the inhibition was -2.22% (inactive).
In the case of `COc1ccc(CNc2ncnc3ccccc23)cc1`, the inhibition is -14.9% (inactive).
In the case of `CCN(c1cccc(C)c1)S(=O)(=O)c1ccc(-c2coc(C)n2)cc1`, the inhibition was -6.9% (inactive).
In the case of `N#Cc1cccc(CN2CCC(=O)N(CCO)CC2)c1`, the inhibition was 2.03% (inactive).
In the case of `CC(C)(C)C(=O)OCc1nc(-c2ccc(O)c(O)c2)cs1` it was 27.1% (inactive); in that of `Cn1c(=O)c2c(SCC(=O)NCC3CCCO3)nc(CC(C)(C)C)nc2n(C)c1=O` (configuration not stated), -7.65% (inactive).
For the molecule `Cc1ccc(/C=N/NC(=O)C2=NNC(c3ccccc3)(c3ccccc3)C2)c(O)c1`, the inhibition is 33.7% (inactive).
On to `O=C(/C=C/c1ccc(Cl)cc1Cl)NCc1ccco1`, for which the inhibition is 94.1% (active).
Consider `O=C(c1cccc([N+](=O)[O-])c1)N1CCN(Cc2ccccc2)CC1`, for which the inhibition was -0.104% (inactive).
Take `CC(C(=O)NC1CCCCC1)N1C(=O)c2cccc3cccc1c23` (configuration not stated): the inhibition was -6.55% (inactive).
In the case of `CC(=O)c1cnc(SCCN2C(=O)c3ccccc3C2=O)nc1C`, the inhibition is -12.2% (inactive).
Consider `COc1cccc(NC(=O)c2ccc(S(=O)(=O)N(C)C)cc2)c1`, for which the inhibition is 70.6% (inactive).
As to `O=C(CSCc1ccc(Cl)cc1)N1CCN(Cc2ccc3c(c2)OCO3)CC1`, the inhibition was 1.49% (inactive).
The result for `COc1ccc2occ(C(=O)c3ccc(N=C(C)N(C)C)cc3)c2c1` reads 62% (active).
In the case of `CC(=O)Nc1ccc(NC(=O)COc2ccc(-c3ccccc3)cc2)cc1` it was 10.7% (inactive).
With `Cc1c(C)c2ccc(OCC(=O)N3CCC(C(=O)O)CC3)c(C)c2oc1=O`, the inhibition is -1.33% (inactive).
Consider `CC1CCC2CCCCC2N1C(=O)c1cc([N+](=O)[O-])cc([N+](=O)[O-])c1` (configuration not stated), for which the inhibition is -16.8% (inactive).
In the case of `CS(=O)(=O)Nc1ccc(C2=NN(S(C)(=O)=O)C(c3cccs3)C2)cc1` (configuration not stated), the inhibition is 63.1% (active).
For `C/C(=N\NC(=O)C1(C)CC1(Br)Br)c1ccc(C)cc1C` (configuration not stated), the inhibition is -7.42% (inactive).
As for `COc1cccc(NC(=O)Nc2nnc(N3CCCCC3C)s2)c1` (configuration not stated), the inhibition is 53.2% (active).

The term inhibition denotes the relative decrease from the control value, in per cent.
